SMN2 splice enh: SMN2 splice variant enhancement. HEK293 SMN2-luciferase splicing reporter, luminescence, 30-36 h. Potency, µM (doses to about 46.1 µM), for the others: top-dose activity change, positive = activation, most hits filed as activators. 210,000 tested, 2.8% active. AID 1458; also: % of control where 0% means no effect; nearly all actives have a fitted effect of over 55% in size
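qHTS luciferase splicing reporter: luminescence rises when SMN2 exon 7 is included in transfected HEK293 cells. Compound exposure lasted 30-36 h at 37C, with 4.5 mM final sodium butyrate as control, followed by a ONE-Glo read.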
Rab9 prom act: activates the Rab9 promoter; Huh7 Rab9 promoter-luciferase reporter, luminescence, 24 h; Potency, µM (top dose mostly 9.22 µM), without a hit: top-dose activation, negative = inhibition, actives largely listed as activators; 320,000 tested, 2.8% active; AID 485297; also: % of control where 0% means no effect; nearly all actives have a fitted effect of over 60% in size
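Huh7 cells stably carrying Rab9 promoter–luciferase reporter, plated 1500 cells/well, compound added after 2 h and incubated 24 h at 37 °C; luciferase luminescence then read after 10 min with detection reagent.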
FLuc modulator: inhibits or activates purified firefly luciferase, miR-21 counter-screen | P08659 | purified FLuc, Km substrates, luminescence inhibition | Potency, µM (series often up to 57.5 µM), inactives show at the highest dose activity change, negative = inhibition, hits mostly inhibitors | 360,000 tested, 6.9% active | AID 588342;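 also: plate controls were vehicle for no effect and reference inhibitor for full effect; nearly all actives have a fitted effect of over 55% in size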
Target sequence (P08659 whole entry, looked up): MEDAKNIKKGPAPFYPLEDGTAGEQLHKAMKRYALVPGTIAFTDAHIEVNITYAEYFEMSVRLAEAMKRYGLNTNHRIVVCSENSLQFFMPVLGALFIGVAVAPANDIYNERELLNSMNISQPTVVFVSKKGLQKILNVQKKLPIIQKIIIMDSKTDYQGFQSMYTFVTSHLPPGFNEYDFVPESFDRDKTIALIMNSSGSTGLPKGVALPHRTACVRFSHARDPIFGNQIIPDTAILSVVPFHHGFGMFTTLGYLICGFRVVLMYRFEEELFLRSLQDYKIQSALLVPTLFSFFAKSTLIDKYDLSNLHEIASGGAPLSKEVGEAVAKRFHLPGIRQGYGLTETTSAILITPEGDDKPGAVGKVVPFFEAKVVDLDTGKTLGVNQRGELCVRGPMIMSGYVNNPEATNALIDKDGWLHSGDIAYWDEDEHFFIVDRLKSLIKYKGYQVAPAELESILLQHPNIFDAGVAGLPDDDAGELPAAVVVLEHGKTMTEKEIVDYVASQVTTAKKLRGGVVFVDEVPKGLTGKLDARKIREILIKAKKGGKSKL
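Purified P. pyralis luciferase (10nM final) with 10uM D-luciferin and 10uM ATP (Km levels) in 50mM Tris acetate pH 7.5, 10mM Mg acetate, 0.01% Tween-20, 0.05% BSA; qHTS 6-point titration, ~60 µM downward; luminescence read.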
ELG1 genotoxic: inducers of genotoxicity in HEK293T ELG1-luciferase cells; 330,000 tested, 1.3% active; AID 504466; Potency, µM (series often up to 46 µM), for inactives: at the top dose activity change, positive = activation, usual class: activators; HEK293T ELG1-luciferase reporter, luminescence, 16 h; also: % of control where 0% means no effect; nearly all actives have a fitted effect of over 60% in size
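Genotoxicity was scored as increased ELG1-luciferase reporter signal, measured by ONE-Glo luminescence (30 min, room temperature). Compound or vehicle exposure of the HEK293T reporter cells lasted 16 hr at 37°C.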
NPC1 promoter act: activators of NPC1 promoter | 320,000 tested, 2.4% active | Huh7 NPC1 promoter luciferase reporter, 24 h | AID 485313 | Potency, µM (top dose mostly 9.22 µM), for the others: at the top dose activation, hits mostly activators; also: % of control where 0% means no effect; nearly all actives have a fitted effect of over 60% in size
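Stable NPC1-promoter luciferase Huh7 line; cpd (DMSO) 24 h, 37 °C, 5% CO2; Amplite luciferase reagent 10 min RT; luminescence readout. qHTS format.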
* = called active by the depositor; ? = inconclusive; . = no result shown. Only some compounds are listed: those with a hit (about 7.5% of all), similar ones and a draw of the others. Calls follow the shape of the dose curve; as a rule, active = well fitted curve in the direction sought with a large enough effect; inconclusive = small, poorly fitted or top-dose-only effect, or another doubt; inactive = no such curve, though single readings can be large; an effect the other way counts as inactive or inconclusive. Potency is read from the fitted curve at half-maximal effect.

SMILES	SMN2 splice enh	Rab9 prom act	FLuc modulator	ELG1 genotoxic	NPC1 promoter act
CCOC(=O)N1CCC(Nc2ncnc3c2cnn3-c2ccc(C)cc2C)CC1	-88%	-23%	3%	18%	-13%
CCn1c(-c2ccccc2Cl)nn(CC(=O)Nc2ccccc2OC)c1=S	-17%	5%	-1%	0%	-3%
Cc1ccc(Nc2ccc(NCc3ccccc3)nn2)cc1C	?	20%	17µM*	?	14%
O=C(CCSc1ccc(Cl)cc1)N1CCCCCC1	7%	3.5µM*	19µM*	14%	?
COC(=O)C1=C(O)/C(=C\c2cc(C)n(-c3ccc(F)cc3)c2C)N=C1C	-20%	15%	?	0%	6%
COc1cccc(NC(=O)COC(=O)CCS(=O)(=O)c2ccc(C)cc2)c1	21%	14%	-1%	3%	14%
O=C(N/N=C/c1ccc(O)cc1)c1ccc(NC(=O)c2ccccc2Br)cc1	39%	-6%	?	-1%	-1%
COc1ccc(-c2cn3c(C)c(C(=O)Nc4ccncc4)sc3n2)cc1	-23%	-1%	?	2%	-4%
Cc1c(N=C/C=C/c2ccccc2)c(=O)n(-c2ccccc2)n1C	-2%	10%	19µM*	3%	-3%
O=C(NN/C(=N/S(=O)(=O)c1ccc(Cl)cc1)c1ccccc1)c1cccc(Cl)c1	.	?	6µM*	16µM*	4µM*
O=C(Nc1ccc(S(=O)(=O)N2C[C@@H]3C[C@@H](C2)c2cccc(=O)n2C3)cc1)c1ccc(F)cc1	.	-1%	-2%	2%	-2%
CS(=O)(=O)N1CCN(c2ccc(NC(=O)c3cc4ccccc4o3)cc2)CC1	.	?	-13%	?	?
COc1ccc(N2C(=S)NC3N2C(=S)NC3(C)c2ccccc2)cc1 (centres undefined)	?	4µM*	?	?	29%
O=C(NCC1COc2ccccc2O1)c1cc2ccccc2o1 (centres undefined)	23%	6%	13µM*	16%	8%
CC(=O)N=Cc1c(C)c(C#N)c(=O)n(C)c1O	-6%	6%	-18%	5%	-3%
O=C(CCc1nnc(CCc2c[nH]c3ccccc23)o1)NC1CCC1	.	3.5µM*	21µM*	?	?
CCOC(=O)c1cc2c(C)n(-c3ccc(OCC)cc3)c(C)c2ccc1=O	-32%	-4%	17µM*	-9%	1%
COc1cccc(CNC(=O)C2CCCN(c3nn4c(=O)cc(C)nc4s3)C2)c1 (centres undefined)	-9%	10%	1%	?	-1%
CCc1ccc(C(=O)Nc2nnn(CC)n2)cc1	0.5µM*	0.5µM*	4.3µM*	1.6µM*	2µM*
O=C(NCCc1ccc(Cl)cc1)c1ccc2c(c1)OCO2	.	1.8µM*	12µM*	?	1.8µM*
O=C(Nc1nccs1)c1c(O)c2c([nH]c1=O)CCCC2	.	2.2µM*	?	8%	?
Cc1nc2nc(-c3ccc(F)cc3)cn2nc1C	.	0.28µM*	2.1µM*	1.6µM*	?
COc1ccc(OCc2cc(C(=O)N(C)C3CCOCC3)no2)c2ccccc12	.	?	15µM*	12%	?
Cc1csc(NC(=O)c2nc3nccc(C)n3n2)n1	14%	?	?	?	?
CCC(=O)N/C(=N/c1nc(C)cc(C)n1)Nc1cccc(OC)c1	-19%	-4%	-2%	-3%	-1%
SMILES	SMN2 splice enh	Rab9 prom act	FLuc modulator	ELG1 genotoxic	NPC1 promoter act
Fc1ccc(CSc2nc3ccccc3[nH]2)c2ccccc12	-5%	17%	24µM*	5%	0%
CCc1ccc(Sc2cc(C(=O)O)c3ccccc3n2)cc1	.	.	15µM*	.	.
O=C(CSc1ncn[nH]1)NCCc1ccc(Cl)cc1Cl	.	-4%	6%	2%	-2%
CCOC(=O)c1nn(-c2ccc3c(c2)CCN3C(C)=O)cc1O	10µM*	2.2µM*	3.8µM*	1.6µM*	1.6µM*
O=C(CC1C(=O)NCCN1Cc1ccc(Cl)c(F)c1)NC1CCCCC1 (centres undefined)	.	0%	-1%	4%	5%
NS(=O)(=O)c1ccc(CNC(=O)c2ccc(Cl)c(S(=O)(=O)NCc3ccccc3)c2)cc1	.	-7%	3%	2%	-2%
CC(C)(C)c1ccc(C(=O)Nn2cnnc2)cc1	.	26%	24µM*	3%	18%

High-throughput results as filed in PubChem BioAssay.
